Compound activity from PubChem BioAssay.
An excerpt weighted towards active compounds, which were near 3.8% of everything screened.
A549 viability: Nrf2 qHTS screen for inhibitors: counterscreen for cytotoxicity; A549 ARE-Fluc cells, CellTiter-Fluor viability, 18-24 h; Potency, µM (highest dose often 46 µM), actives largely listed as inhibitors; 0.16% of 390,000 active; AID 504648, 2011
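Cytotoxicity counterscreen: CellTiter-Fluor fluorescence was measured in A549 ARE_Fluc cells after 18-24 h of compound exposure in a concentration series. The subsequent BugLite luminescent read reports ARE-luciferase activity.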
TGFb inhibitor: qHTS for Inhibitors of TGF-b | HepG2 CAGA-GFP TGF-b/SMAD3 reporter, GFP fluorescence, 18 h; TGF-beta stimulated, 500 pg/mL final | Potency, µM (highest dose often 46.1 µM), most hits filed as inhibitors | 1.2% of 410,000 active | AID 588855, 2011; note: nearly all actives have a fitted effect of over 65% in size
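Using HEPG2 CAGA-GFP reporter cells at 1000 cells/well, we pinned test compounds, stimulated with recombinant TGF-beta (500 pg/mL final) and measured total well GFP after 18 h.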
HepG2 tox: qHTS for Inhibitors of TGF-b: Cytotox Counterscreen; HepG2 CAGA-GFP viability, ATP luminescence, 18 h; Potency, µM (series often up to 46.1 µM), hits mostly cytotoxic; 0.76% of 410,000 active; AID 588856, 2011
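CellTiter-Glo luminescence gave cytotoxicity after 18 hours at 37 degrees C. The cells were HepG2 CAGA-GFP in 1% FBS DMEM, stimulated with 500 pg/mL TGF-beta after compound addition. %Activity was normalised to no-cell wells (complete cell-killing) and DMSO (no toxicity), and curves were fitted and classified.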
ATXN2 expr inh: Primary qHTS for Inhibitors of ATXN expression; AID 1745845, 2022; Potency, µM (highest dose often 57 µM), hits mostly inhibitors; HEK-293 ATXN2-luciferase reporter, luminescence, 24 h; 0.72% of 360,000 active; note: nearly all actives have a fitted effect of over 55% in size
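ATXN2-luciferase reporter cells (luciferase flanked by upstream and downstream ATXN2 gene portions) were treated 24 h at 37 °C with compounds at up to 57 uM. SteadyGlo luminescence gave expression; GF-AFC fluorescence gave viability.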
Nrf2 block: Nrf2 qHTS screen for inhibitors. A549 ARE-Fluc reporter, luciferase luminescence, 18-24 h. Potency, µM (series often up to 46 µM), most hits filed as inhibitors. 2.1% of 360,000 active; note: nearly all actives have a fitted effect of over 60% in size
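Nrf2 activity is the BugLite luminescence, read 15 min after reagent at room temperature, following CellTiter-Fluor cytotoxicity readout (30 min, 37C). Compound titrations were applied for 18-24 h to 5000 A549 ARE_Fluc cells/well in 5% FBS OPTI-MEM.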
ATXN viability: Viability Counterscreen for Primary qHTS for Inhibitors of ATXN expression; S2 cells (HEK-293 line with an ATXN2-luciferase reporter) viability, CellTiter-Fluor protease fluorescence, 24 h; Potency, µM (top dose mostly 56.7 µM), hits mostly cytotoxic; 0.49% of 400,000 active; AID 651635, 2014; note: nearly all actives have a fitted effect of over 40% in size
Each line names hits and unclear results; the compound was inactive in the other large screens; ! = a repeat was not active. Calls come from the whole dose curve; as a rule, active = well fitted curve in the direction sought with a large enough effect; inconclusive = small, poorly fitted or top-dose-only effect, or another doubt; inactive = no such curve, though single readings can be large; an effect the other way counts as inactive or inconclusive.

C/C=C1\COC(C(=O)NC)(C(F)(F)F)C=C1C=C1CCCCC1 (stereo unspecified)	TGFb inhibitor 16µM (no result: ATXN2 expr inh, ATXN viability)
Cc1nc2ccccc2c2oc(C(=O)NCC3COc4ccccc4O3)cc12 (stereo unspecified)	TGFb inhibitor inconclusive, ATXN2 expr inh inconclusive, Nrf2 block 16µM (no result: ATXN viability)
CCCCCc1cc(=O)oc2c(C(CCN3CCN(c4ccccc4)CC3)c3ccc4c(c3)OCO4)c(OC)cc(OC)c12 (stereo unspecified)	ATXN viability inconclusive
CC(C)C(NC(=O)c1ccc(F)cc1)C(=O)N1CCN(C(=O)c2ccco2)CC1 (stereo unspecified)	none (no result: ATXN2 expr inh)
O=C(c1ccc2c(=O)n(-c3ccccc3)c(=S)[nH]c2c1)N1CCCCC1	TGFb inhibitor inconclusive, Nrf2 block 7.3µM
CC(C)=CCC/C(C)=C/CNC(=O)C[C@H]1C[C@H](C(=O)N2CCOCC2)[C@@]2(C)c3[nH]c4cc(CCC(=O)N(C)C)ccc4c3CCN2C1=O	TGFb inhibitor inconclusive, ATXN2 expr inh inconclusive, Nrf2 block 15µM, ATXN viability inconclusive
COc1ccc(C2C3C=CCC(c4cccc(-c5ccc(N(C)C)cc5)c4)C3C(=O)N2Cc2ccccc2)cc1Cl (stereo unspecified)	none (no result: ATXN2 expr inh, ATXN viability)
Cc1ccc(NC(=O)c2cc(S(=O)(=O)NC3CCCCCC3)ccc2F)cc1F	TGFb inhibitor inconclusive, HepG2 tox 13µM, ATXN viability inconclusive (no result: Nrf2 block)
O=C1N[C@@H](c2ccccc2)COC(=O)[C@@H](Cc2ccc(F)cc2)CC/C=C/C[C@H]1CC(=O)N(CCO)Cc1ccccc1	A549 viability inconclusive, TGFb inhibitor inconclusive, Nrf2 block inconclusive, ATXN viability inconclusive
COc1ccc(Nc2nnc(-c3ccc(C)c(S(=O)(=O)NCc4nc5ccccc5[nH]4)c3)c3ccccc23)cc1	A549 viability inconclusive, TGFb inhibitor 7.9µM, ATXN2 expr inh inconclusive, ATXN viability inconclusive
CC1CC1C(=O)OCC(=O)N(C)c1c(N)n(Cc2ccccc2)c(=O)[nH]c1=O (stereo unspecified)	none
Fc1ccc(-n2nnnc2-c2cnc(-c3cccs3)nc2C(F)(F)F)cc1	A549 viability inconclusive, ATXN2 expr inh inconclusive, Nrf2 block 14.6µM, ATXN viability inconclusive
CN1CCN(c2nc(-c3ccccc3)c3cc(Cl)ccc3n2)CC1	none
COc1ccc(CCc2nnc(CCC(=O)N(C)Cc3ccnc4ccccc34)o2)cc1	A549 viability inconclusive, Nrf2 block 21µM, ATXN viability inconclusive
CCN(CC)CCC(c1cc(OC)c(OC)c(OC)c1)c1c(OC)cc(OC)c2ccc(=O)oc12 (stereo unspecified)	A549 viability 15µM!, ATXN viability inconclusive
C[C@H]1CCCCO[C@@H](CN(C)C(=O)NC2CCCCC2)[C@@H](C)CN([C@@H](C)CO)C(=O)c2cc(NC(=O)Cc3ccccc3)ccc2O1	ATXN viability inconclusive (no result: A549 viability, Nrf2 block)
CCCCn1c(-c2nonc2N)nc2ccccc21	ATXN2 expr inh inconclusive, Nrf2 block 14.6µM
CC1(C)N=C(SCC(=O)Nc2ccc(Cl)cc2)C(c2ccc(Cl)cc2)=N1	A549 viability inconclusive, Nrf2 block 25.9µM
CCOC(=O)c1ccc(NC(=O)c2c(NCc3cc(OC)c(OC)cc3OC)sc3c2CCCC3)cc1	ATXN viability 32µM (no result: Nrf2 block)
CC(=O)c1ccc(OCC(=O)Nc2cccc(S(=O)(=O)N3CCCC3)c2)cc1	Nrf2 block 16µM
Cc1ccc(S(=O)(=O)N(C)C)cc1NC(=O)c1cc(C(C)(C)C)nn1Cc1ccccc1	Nrf2 block 10µM, ATXN viability inconclusive
COc1ccc(NS(=O)(=O)c2cc(NC(=O)/C=C/c3ccccc3OC)ccc2N2CCCCC2)cc1	Nrf2 block inconclusive
O=C(Nc1cccc(S(=O)(=O)N2CCCCC2)c1)c1ccc(Cl)nc1	Nrf2 block 20.6µM, ATXN viability inconclusive (no result: ATXN2 expr inh)
COc1ccc(-n2c(C)cc(C(=O)CN3C(=O)c4ccccc4C3=O)c2C)cc1	none
Cc1ccc(NC(=O)C2CSC3(C)CCC(=O)N23)cc1S(=O)(=O)N1CCOCC1 (stereo unspecified)	none
COCCN(Cc1ccccc1)C(=O)c1cc(-c2ccc(OC)c(OC)c2)nc2ccccc12	A549 viability inconclusive, Nrf2 block 18µM
O=C1C=CC(=O)N1c1ccc(O)cc1	TGFb inhibitor inconclusive, HepG2 tox 7.9µM, Nrf2 block inconclusive (no result: ATXN2 expr inh)
COc1ccc(CCNC(=O)c2ccc(Cl)c(S(=O)(=O)N3CCCC3)c2)cc1	TGFb inhibitor inconclusive, Nrf2 block 16µM, ATXN viability inconclusive (no result: ATXN2 expr inh)
O=[N+]([O-])c1cc(S(=O)(=O)Nc2ccccc2)ccc1Nc1ccccc1	A549 viability inconclusive, TGFb inhibitor inconclusive, Nrf2 block 26µM
Cc1cc(Sc2nnc(/N=C/N(C)C)s2)c2ccccc2n1	TGFb inhibitor 8.91µM, HepG2 tox 11.2µM, Nrf2 block 7.31µM, ATXN viability inconclusive (no result: ATXN2 expr inh)
COc1cc(OC)c(NC(=O)NCCn2nnc3cc(S(=O)(=O)N(C)C)ccc32)cc1Cl	none (no result: Nrf2 block)
COc1ccc2c(c1)c[n+](C)c1c3cc(OC)c(OC)cc3ccc21	ATXN2 expr inh 18µM, ATXN viability inconclusive (no result: A549 viability, TGFb inhibitor, HepG2 tox, Nrf2 block)
Cn1c2c(c3cnc4cc(Cl)ccc4c31)CNCC2	none (no result: ATXN2 expr inh, ATXN viability)
Nc1ncn([C@@H]2O[C@H](CO)[C@@H](O)[C@H]2O)c(=O)n1	A549 viability inconclusive, TGFb inhibitor 11.2µM, ATXN2 expr inh 6.31µM!
O=[N+]([O-])c1cc(S(=O)(=O)Nc2ccccc2)ccc1N1CCN(c2ccccc2)CC1	A549 viability inconclusive, TGFb inhibitor inconclusive, Nrf2 block 18µM, ATXN viability inconclusive
CN(C(=O)CSc1nc2[nH]ncc2c(=O)[nH]1)c1ccccc1	none
Cc1ccc(S(=O)(=O)c2c(N)n(Cc3ccco3)c3nc4ccccc4nc23)cc1C	A549 viability inconclusive, TGFb inhibitor inconclusive, Nrf2 block inconclusive
O=C(CCSc1ccc(Cl)cc1)c1ccco1	TGFb inhibitor 11.2µM, ATXN viability inconclusive (no result: ATXN2 expr inh)
Cc1ccc(Nc2nc(C(=O)NCc3ccco3)cs2)cc1	Nrf2 block 9.2µM (no result: A549 viability)
Oc1ccc(/C=N/n2cnn(Cc3ccccc3Cl)c2=S)c(O)c1	none
O=C(NC1CCCC1)C1CCN(C(=O)c2ccc(-c3ccccc3)cc2)CC1	Nrf2 block inconclusive
CCc1ccc(NS(=O)(=O)c2ccc3[nH]c4c(c3c2)CCCCCC4)cc1	TGFb inhibitor inconclusive, ATXN viability inconclusive (no result: Nrf2 block)
Cc1nc2cc(C(=O)NCCC3=CCCCC3)ccc2n1-c1ccc(Br)cc1	TGFb inhibitor inconclusive, ATXN2 expr inh inconclusive, ATXN viability inconclusive (no result: Nrf2 block)
O=C(COC(=O)c1ccccc1C(=O)c1ccc(Cl)c([N+](=O)[O-])c1)NC1CCCCCC1	A549 viability inconclusive, TGFb inhibitor inconclusive, ATXN2 expr inh inconclusive, Nrf2 block 20.6µM (no result: ATXN viability)
